Compound activity (PubChem)
DAGLB inhibitor – diacylglycerol lipase beta (human) inhibition. actives 0.059% (n = 340,000). inhibition, % at 5.17 µM. Q8NCG7. HEK293T DAGLB membrane lysate, EnzChek fluorogenic substrate; in the data active = inhibition above about 34%
Target sequence (Q8NCG7 whole entry, looked up): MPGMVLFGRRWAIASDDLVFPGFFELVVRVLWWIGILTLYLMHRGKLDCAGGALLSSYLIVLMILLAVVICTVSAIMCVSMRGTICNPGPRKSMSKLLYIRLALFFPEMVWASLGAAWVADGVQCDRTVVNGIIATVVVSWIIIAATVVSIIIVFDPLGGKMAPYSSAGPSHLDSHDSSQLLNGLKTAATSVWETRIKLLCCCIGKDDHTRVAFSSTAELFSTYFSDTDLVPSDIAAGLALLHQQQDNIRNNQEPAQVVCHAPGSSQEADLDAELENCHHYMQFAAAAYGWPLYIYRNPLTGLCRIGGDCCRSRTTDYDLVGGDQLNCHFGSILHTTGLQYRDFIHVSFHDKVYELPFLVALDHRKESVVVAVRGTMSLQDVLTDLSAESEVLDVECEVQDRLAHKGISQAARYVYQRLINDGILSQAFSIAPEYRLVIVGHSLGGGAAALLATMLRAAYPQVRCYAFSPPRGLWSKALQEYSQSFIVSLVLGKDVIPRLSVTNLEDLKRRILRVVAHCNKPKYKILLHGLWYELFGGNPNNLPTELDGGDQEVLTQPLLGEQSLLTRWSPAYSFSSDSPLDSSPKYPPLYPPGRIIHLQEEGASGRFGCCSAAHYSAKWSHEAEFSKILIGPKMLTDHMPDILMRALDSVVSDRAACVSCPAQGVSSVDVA
ARNT-TACC3 inh – disruptors of human ARNT/TACC3 interaction; AID 623870; AlphaScreen His-ARNT PAS-B/GST-TACC3 binding, luminescence; TACC3 fragment carries E629A point mutation; inhibition, % at 9.99 µM; Q9Y6A5; actives 0.66% (n = 390,000);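 active = mean inhibition of replicates at least 50% and at least half of replicates each reaching 50%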
Neddylation inh – blocks human cullin neddylation | P61081+Q13564 | TR-FRET cullin neddylation, biochemical | inhibition, % at 25 µM | actives 0.58% (n = 360,000) | AID 651699; in the data active = inhibition above about 36%
sPLA2-III inh – Inhibits HGIII-sPLA2 liposome hydrolysis, primary screen | Q9NZ20 | QFRET BODIPY PC-A2 liposome hydrolysis, fluorescence | actives 0.56% (n = 370,000) | AID 743126 | inhibition, % at 12.2 µM;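 active = inhibition above mean plus 3 SD of compounds lying within the high and low control bounds, cut at about 19% in these data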
NadD block – NadD (S. aureus) enzyme inhibition; inhibition, % at 20 µM; actives 0.78% (n = 360,000); AID 602399; purified NadD enzyme, colorimetric absorbance read-out; in the data active = inhibition above about 26%
DAGLB inh conf – DAGLB (human) inhibition, confirmation screen; HEK293T DAGLB membrane lysate, EnzChek fluorogenic substrate; actives 73% (n = 190); shares compounds with DAGLB inhibitor; inhibition, % at 5.17 µM;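 active = mean inhibition over triplicate wells above a set limit taken from the primary lipase screen, cut at about 34% in these data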
Of the large screens only hits and unclear results are named; the others gave an inactive call (follow-up assays come after a bar, where shown); ! = repeats disagree. A selection: hits, their analogues and other compounds. The true share with any hit is near 2%.

CNc1ccc(N=Nc2cccc3ncccc23)cc1	DAGLB inhibitor 34 | DAGLB inh conf 56
NS(=O)(=O)c1cccc(NC(=O)CCC(=O)c2cccs2)c1	none
O=C(NN1C(=O)/C(=C/c2ccc(O)c(O)c2)SC1=S)c1ccccc1	DAGLB inhibitor 39 | DAGLB inh conf inactive
COc1cc(OC)c2c(-c3ccccc3)cc(=O)oc2c1C(CC(=O)N1CCOCC1)c1ccc(N(C)C)cc1 (configuration not stated)	none
Nc1c(S(=O)(=O)O)cc(NC(=O)c2ccccc2)c2c1C(=O)c1ccccc1C2=O	DAGLB inhibitor 60.9 (no result: sPLA2-III inh) | DAGLB inh conf 71.7
CCOc1ccc(N=Nc2ccc(O)c3ncccc23)cc1	none
C[C@@H]1CCCCO[C@H](CN(C)S(C)(=O)=O)[C@@H](C)CN([C@@H](C)CO)C(=O)c2cc(NC(=O)Nc3ccc4c(c3)OCO4)ccc2O1	none (no result: DAGLB inhibitor, Neddylation inh, sPLA2-III inh, NadD block)
C#CCn1c(=NC(=O)c2ccccc2[N+](=O)[O-])sc2cc(S(C)(=O)=O)ccc21	none
CC(C1SC(=S)NC1=O)C1SC(=S)NC1=O (configuration not stated)	DAGLB inhibitor 43.9 (no result: ARNT-TACC3 inh) | DAGLB inh conf 37.5
CC(C)(C)c1ccc(S(=O)(=O)/N=C2\C=C(NS(=O)(=O)c3ccccc3)C(=O)c3ccccc32)cc1	DAGLB inhibitor 39, NadD block 40 (no result: ARNT-TACC3 inh) | DAGLB inh conf 64
CCNC(=O)[C@H]1[C@H](CO)[C@H]2Cn3c(ccc(C4=CCCC4)c3=O)[C@@H]1N2C(=O)CC	none (no result: DAGLB inhibitor, Neddylation inh, sPLA2-III inh, NadD block)
O=C(O)c1ccccc1NS(=O)(=O)c1ccc(N/N=C/c2ccc(O)c(O)c2)c([N+](=O)[O-])c1	DAGLB inhibitor 52.4 | DAGLB inh conf 59.0
CN(C)C(=O)C[C@H]1C=C[C@H](NC(=O)NC2CCCCC2)[C@@H](CO)O1	none (no result: DAGLB inhibitor, Neddylation inh, sPLA2-III inh, NadD block)
CS(=O)(=O)N1[C@@H]2Cn3c(ccc(C4=CCCC4)c3=O)[C@H]1[C@@H](C(=O)N1CCCCC1)[C@@H]2CO	none (no result: DAGLB inhibitor, Neddylation inh, sPLA2-III inh, NadD block)
CN1c2ccc(-c3ccccc3)cc2[C@H]2[C@H](CCN2C(=O)Cc2ccccc2)[C@@H]1CO	none (no result: DAGLB inhibitor, Neddylation inh, sPLA2-III inh, NadD block)
Cc1noc(C)c1S(=O)(=O)Nc1ccc2c(c1)C(=O)N([C@@H](C)CO)C[C@H](C)[C@@H](CN(C)C(=O)Cc1ccccc1)OCCCC[C@H](C)O2	none (no result: DAGLB inhibitor, Neddylation inh, sPLA2-III inh, NadD block)
CC1(C)CC(=O)C2=C(C1)N=C1c3ccccc3C(=O)C1C2c1ccc(Cl)cc1 (configuration not stated)	DAGLB inhibitor 36.8 | DAGLB inh conf 35.0
N#C/C(=N\Nc1ccc([N+](=O)[O-])cc1)C(N)=S	DAGLB inhibitor 38 | DAGLB inh conf inactive
N#C/C(=C\c1ccc(O)c(O)c1)C(=O)NCCCc1ccccc1	DAGLB inhibitor 40 | DAGLB inh conf inactive
CC(=O)Oc1cc2c3c(c1)/C(=C1/SC(=S)NC1=O)C(=O)N3C(C)(C)C=C2C	DAGLB inhibitor 50 | DAGLB inh conf 59
Cc1noc(C)c1S(=O)(=O)N(C)C[C@H]1Oc2ccc(NC(=O)C3CCCCC3)cc2CC(=O)N([C@@H](C)CO)C[C@@H]1C	none (no result: DAGLB inhibitor, Neddylation inh, sPLA2-III inh, NadD block)
CC(=O)c1cc2ccc(O)cc2oc1=O	none (not shown: Neddylation inh)
Nc1cc([N+](=O)[O-])cc2oc(-c3ccccc3)cc12	DAGLB inhibitor 37 | DAGLB inh conf 37
N=C1C(c2nc3ccccc3s2)=C(O)CN1NC(=O)c1ccccc1[N+](=O)[O-]	DAGLB inhibitor 37.4 | DAGLB inh conf 52.6
O=C(C[C@H]1CC[C@H]2[C@@H](COC[C@H](O)CN2Cc2ccc(F)cc2)O1)N1CCc2ccccc2C1	none (no result: DAGLB inhibitor, Neddylation inh, sPLA2-III inh, NadD block)
O=C(Cc1ccccc1)Nc1nccs1	none
O=c1cc(-c2ccc(O)cc2)oc2c(-c3c(O)cc(O)c4c(=O)cc(-c5ccc(O)cc5)oc34)c(O)cc(O)c12	none
Cc1ccc(S(=O)(=O)NCC[C@@H]2CC[C@H](NS(=O)(=O)c3ccccc3Cl)[C@@H](CO)O2)cc1	none (no result: DAGLB inhibitor, Neddylation inh, sPLA2-III inh, NadD block)
Cc1cc(N(CCO)CCO)ccc1N=Nc1cc(F)ccc1F	DAGLB inhibitor 42.7 | DAGLB inh conf 45.0
O=C(C[C@@H]1CC[C@@H]2[C@H](COC[C@@H](O)CN2C(=O)c2cnccn2)O1)NCc1ccc(F)cc1	none (no result: DAGLB inhibitor, Neddylation inh, sPLA2-III inh, NadD block)
C/C(C/C(C)=C1/SC(=S)NC1=O)=C1\SC(=S)NC1=O	DAGLB inhibitor 47.1 | DAGLB inh conf 35.3
O=c1cc(-c2ccccc2Cl)oc2cccc(O)c12	none
C[C@@H](NC(=O)C[C@H]1C[C@H]2c3cc(NC(=O)CC4CC4)ccc3O[C@H]2[C@@H](CO)O1)c1ccccc1	none (no result: DAGLB inhibitor, Neddylation inh, sPLA2-III inh, NadD block)
CC(C)CC#Cc1cnc2c(c1)C(=O)N([C@@H](C)CO)C[C@@H](C)[C@H](CN(C)C(=O)NC1CCCC1)O2	none (no result: DAGLB inhibitor, Neddylation inh, sPLA2-III inh, NadD block)
CN(C)c1ccc(N=Nc2nc3ccccc3n2C)cc1	DAGLB inhibitor 35.9, sPLA2-III inh 32.4 | DAGLB inh conf 58.9
Cc1noc(C)c1NC(=O)Nc1ccc2c(c1)C(=O)N([C@H](C)CO)C[C@@H](C)[C@@H](CN(C)C(=O)Nc1ccc(F)cc1)O2	none (no result: DAGLB inhibitor, Neddylation inh, sPLA2-III inh, NadD block)
Nc1cccc2c1C(=O)c1ccc(Cl)cc1C2=O	DAGLB inhibitor 38 | DAGLB inh conf 40
COCC(=O)N1[C@H](C(=O)N2CCCCC2)[C@@H](CO)[C@@H]2Cn3c(ccc(C4=CCCC4)c3=O)[C@@H]21	none (no result: DAGLB inhibitor, Neddylation inh, sPLA2-III inh, NadD block)
O=C(O)COc1ccccc1/C=N/Nc1ccc(S(=O)(=O)Nc2ccc(Cl)cc2)cc1[N+](=O)[O-]	DAGLB inhibitor 39.7 | DAGLB inh conf 39.9
O=C1c2cccc(Cl)c2C(=O)c2c1cccc2N1CCCC1	DAGLB inhibitor 44 | DAGLB inh conf 64
CC1=NN(c2ccc(Cl)cc2)C(=O)/C1=C\c1cccn1-c1ccc(S(N)(=O)=O)cc1	DAGLB inhibitor 36.5 | DAGLB inh conf inactive
CC1CC(C)CN(C(=O)c2ccc3c(c2NCCO)C(=O)c2ccccc2C3=O)C1 (configuration not stated)	DAGLB inhibitor 44 | DAGLB inh conf 63
CO[C@H]1CN(C)C(=O)c2ccc(NC(C)=O)cc2OC[C@H](C)N(C(=O)CN2CCOCC2)C[C@@H]1C	none (no result: DAGLB inhibitor, Neddylation inh, sPLA2-III inh, NadD block)
O=C1/C(=C/c2ccc(O)c(O)c2)SC(=S)N1Nc1ccccc1	DAGLB inhibitor 40 (no result: sPLA2-III inh) | DAGLB inh conf inactive
COC(=O)c1ccccc1NC1=C/C(=N\S(=O)(=O)c2cccs2)c2ccccc2C1=O	DAGLB inhibitor 42! | DAGLB inh conf 55
Oc1cccc2c(NC(=S)Nc3ccc(SC(F)F)cc3)cccc12	none
O=C(O)c1ccccc1NS(=O)(=O)c1ccc(NN=Cc2ccc(F)cc2)c([N+](=O)[O-])c1	DAGLB inhibitor 36.6 (no result: sPLA2-III inh) | DAGLB inh conf inactive
NC(=O)CC(NC(=O)c1ccccc1)c1ccc(NCCc2cccc(F)c2)c([N+](=O)[O-])c1 (configuration not stated)	none
CCC(=O)NC(c1ccco1)c1cc(Cl)c2cccnc2c1O (configuration not stated)	none
O=C(N/N=C/c1cccc([N+](=O)[O-])c1)c1cc2c(ccc3ccccc32)o1	none
Nc1nc(-c2ccccc2)c(N=Nc2cccc3ccccc23)s1	DAGLB inhibitor 61 | DAGLB inh conf 66
COCC1=C([C@H](O)c2ccccc2)[C@H](CO)[C@@H]2C(=O)N(C)C(=O)[C@@H]2C1	none (no result: DAGLB inhibitor, Neddylation inh, sPLA2-III inh, NadD block)
